# Experimental data: PubChem BioAssay
# Active and inactive are the calls of the source. Unless noted, the rule behind the calls is not given here.
# What was measured:
# [1] = resazurin metabolic signal in HepG2 cells – cell-based, resazurin fluorescence, 24 h, PK04 Diversity Set, profiling panel (AID 1172); settings: HepG2 viability, higher = more signal
# [2] = budding yeast growth changes without added modifier – OD600, strain BY4716, 24 h, basal condition, primary screen (AID 1173); settings: S. cerevisiae BY4716 growth, OD600, 24 h; higher = more signal, called active from +8 up or from −8 down
# [3] = viability profiling in MM1S myeloma cells – cell-based, resazurin fluorescence, basal, 24 h, PK04 Diversity Set, profiling panel (AID 1174); settings: higher = more signal, called active from +8 up or from −8 down;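 note: MM1S multiple myeloma cell line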
# [4] = target: Dihydroorotate dehydrogenase (quinone), mitochondrial (Plasmodium falciparum (isolate 3D7)) (UniProt Q08210); assay: inhibition of P. falciparum DHODH – biochemical, C-terminal His tag, absorbance 600 nm, primary screen (AID 1175); settings: PfDHODH enzyme, DCIP absorbance 600 nm; higher = more signal, called active from +8 up or from −8 down;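 note: recombinant parasite enzyme with a five histidine tag at its C terminus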
# [5] = growth modulation of vineyard yeast isolate – strain RM11-1a, OD600, basal, 24 h, primary screen (AID 1177);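 note: cultures grown under basal conditions with no added stressor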; settings: S. cerevisiae RM11-1a growth, OD600, 24 h; higher = more signal, called active from +8 up or from −8 down
# [6] = growth of efflux-deficient E. coli DRC39 – strain DRC39, OD650, 24 h, E. coli filamentation inducers, primary screen (AID 1178);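 note: growth measured as culture turbidity by optical density at 650 nm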; settings: E. coli DRC39 acrAB, higher = more signal, called active from +8 up or from −8 down
# [7] = growth of efflux-deficient E. coli DRC39 – strain DRC39, OD650, 48 h, E. coli filamentation inducers, primary screen (AID 1179);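 note: screen aims at cell division blockers that make cells filament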; settings: E. coli DRC39 delta-acrAB growth, higher = more signal, called active from +8 up or from −8 down
# [8] = viability profiling in RPMI8226 myeloma cells – cell-based, resazurin fluorescence, basal, 24 h, PK04 Diversity Set, profiling panel (AID 1180); settings: higher = more signal;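 note: RPMI8826 multiple myeloma cell line at 5000 cells per well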
# [9] = target: E3 ubiquitin-protein ligase XIAP (Homo sapiens) (UniProt P98170); assay: small molecules binding XIAP protein – biophysical, small-molecule microarray, fluorescence 635 nm, primary screen (AID 1181); settings: higher = more signal;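 note: score merges 667 nm emission and signal to noise over triplicate slides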
# [10] = test system: XIP peptide (Xip251-270) binding; assay: XIP fragment 251-270 binding compounds – biochemical, small-molecule microarray, fluorescence 635/667 nm, 0.1 µg/mL protein, primary screen (AID 1182); settings: fluorescent protein binding, 635 nm, higher = more signal, called active from +8 up or from −8 down
# [11] = test system: XIP peptide (Xip251-270); assay: compounds binding XIP fragment 251-270 – biochemical, small-molecule microarray, fluorescence 635/667 nm, 0.5 µg/mL protein, primary screen (AID 1183); settings: fluorescence 635 nm, higher = more signal
# [12] = blood-stage malaria parasite viability loss – strain 3D7, DAPI fluorescence, 100 nL, primary screen (AID 1184);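 note: parasites grown inside human red blood cells in medium with human serum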; settings: P. falciparum 3D7 growth, 3 d, higher = more signal
# [13] = target: Homeobox protein Hox-A13 (Mus musculus) (UniProt Q62424); assay: disruptors of Hoxa13 oligonucleotide interaction – biochemical, fluorescence polarization, labeled oligonucleotide, primary screen (AID 1185); settings: Hoxa13:DNA binding, 15 min, higher = more signal, called active from +8 up or from −8 down
# [14] = blockers of DNA damage checkpoint Chk1 activation – imaging, HeLa, hydroxyurea, phospho-Chk1 antibody, percent positive cells, primary screen (AID 1186); settings: hydroxyurea-induced phospho-Chk1 immunofluorescence imaging, higher = more signal
# [15] = blockers of DNA damage checkpoint Chk1 activation – imaging, HeLa, hydroxyurea, phospho-Chk1 nuclear intensity, primary screen (AID 1187); settings: hydroxyurea-induced phospho-Chk1 immunofluorescence imaging, higher = more signal
# Homeobox protein Hox-A13 (Mus musculus), sequence (Q62424 whole entry, looked up): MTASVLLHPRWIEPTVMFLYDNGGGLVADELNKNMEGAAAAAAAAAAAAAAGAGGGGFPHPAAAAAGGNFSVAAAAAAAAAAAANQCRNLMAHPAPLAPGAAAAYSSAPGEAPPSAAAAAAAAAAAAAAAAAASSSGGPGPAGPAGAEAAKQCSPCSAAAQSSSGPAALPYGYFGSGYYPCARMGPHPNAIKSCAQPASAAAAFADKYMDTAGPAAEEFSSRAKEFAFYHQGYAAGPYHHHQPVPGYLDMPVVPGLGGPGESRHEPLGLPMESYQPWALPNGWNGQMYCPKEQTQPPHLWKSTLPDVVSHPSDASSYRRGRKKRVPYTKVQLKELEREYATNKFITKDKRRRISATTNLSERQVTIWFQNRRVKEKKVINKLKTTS
# E3 ubiquitin-protein ligase XIAP (Homo sapiens), sequence (P98170 whole entry, looked up, the tested form may be a part): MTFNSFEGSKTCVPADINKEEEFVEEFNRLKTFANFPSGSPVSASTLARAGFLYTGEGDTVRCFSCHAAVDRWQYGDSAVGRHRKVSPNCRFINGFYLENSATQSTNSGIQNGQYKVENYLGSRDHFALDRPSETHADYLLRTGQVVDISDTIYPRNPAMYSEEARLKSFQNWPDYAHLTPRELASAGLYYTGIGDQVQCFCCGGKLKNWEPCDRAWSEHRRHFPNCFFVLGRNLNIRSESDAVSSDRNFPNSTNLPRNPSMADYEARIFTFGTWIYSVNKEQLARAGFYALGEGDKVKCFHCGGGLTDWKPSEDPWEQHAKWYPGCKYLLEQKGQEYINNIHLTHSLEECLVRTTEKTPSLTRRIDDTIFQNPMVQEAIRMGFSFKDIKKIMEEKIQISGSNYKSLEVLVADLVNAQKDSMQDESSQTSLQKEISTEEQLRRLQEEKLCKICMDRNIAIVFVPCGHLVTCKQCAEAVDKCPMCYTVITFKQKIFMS
# Dihydroorotate dehydrogenase (quinone), mitochondrial (Plasmodium falciparum (isolate 3D7)), sequence (Q08210 whole entry, looked up): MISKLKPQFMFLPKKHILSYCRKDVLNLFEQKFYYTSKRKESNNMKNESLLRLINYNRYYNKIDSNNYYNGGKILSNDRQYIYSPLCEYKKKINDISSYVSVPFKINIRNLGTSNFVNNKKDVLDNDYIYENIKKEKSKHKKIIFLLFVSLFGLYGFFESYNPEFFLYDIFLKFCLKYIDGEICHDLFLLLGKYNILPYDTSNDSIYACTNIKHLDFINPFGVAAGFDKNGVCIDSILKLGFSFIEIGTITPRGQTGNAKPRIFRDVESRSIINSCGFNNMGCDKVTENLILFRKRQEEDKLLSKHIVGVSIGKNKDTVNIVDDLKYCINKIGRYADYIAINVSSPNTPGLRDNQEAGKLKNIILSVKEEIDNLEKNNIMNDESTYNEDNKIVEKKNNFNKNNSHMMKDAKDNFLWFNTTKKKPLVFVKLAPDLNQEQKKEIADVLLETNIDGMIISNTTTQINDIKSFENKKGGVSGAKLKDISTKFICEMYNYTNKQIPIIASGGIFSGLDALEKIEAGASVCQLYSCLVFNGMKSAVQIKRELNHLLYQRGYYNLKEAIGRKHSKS
Compound,z-score [1],z-score [2],z-score [3],composite z-score [4],z-score [5],z-score [6],z-score [7],z-score [8],composite z-score [9],composite z-score [10],composite z-score [11],z-score [12],z-score [13],z-score [14],z-score [15]
CO[C@H]1COC(=O)CC=C[C@@H](C)COC(=O)[C@@H](C)NC(=O)CC=C[C@@H]1C,0.931,-2.02 (inactive),1.13 (inactive),-0.0214 (inactive),-4.97 (inactive),0.236 (inactive),-1.28 (inactive),0.181,-0.216,0.89 (inactive),0.405,-0.437,0.382 (inactive),,
O=[N+]([O-])c1ccc(C[n+]2ccc3ccc(O)cc3c2)o1,-0.104,-5.54 (inactive),0.342 (inactive),-2 (inactive),-0.234 (inactive),-0.55 (inactive),-0.688 (inactive),0.405,0.411,1.14 (inactive),0.676,0.87,-5.47 (inactive),-0.0465 (inactive),-0.0404 (inactive)
C=CCN(C(=O)C1N(c2ccc(CCO)cc2)C(=O)C2C(C(=O)O)C3C=CC21O3)C(C)(C)C (configuration not stated),0.43,-1.39 (inactive),1.06 (inactive),-0.363 (inactive),-1.41 (inactive),1.44 (inactive),0.94 (inactive),0.327,-0.253,0.865 (inactive),-1.52,-1.71,0.729 (inactive),0.0293 (inactive),-0.112 (inactive)
COc1ccc([Si](C)(C)[C@H]2[C@H](CCO)O[C@@]3(C(=O)N(Cc4ccc(N5CCCCC5=O)cc4)c4ccccc43)[C@@H]2C)cc1,-1.69,-1.07 (inactive),-7.58 (inactive),-5.37 (inactive),2 (inactive),2.18 (inactive),-0.0822 (inactive),-2.73,0.0223,0.125 (inactive),0.81,-1.39,-4.54 (inactive),-0.688 (inactive),-0.167 (inactive)
CO[C@@H]1COC(=O)[C@H](COCc2ccccc2)NC(=O)CC=C[C@@H](C)[C@H](OC)COC(=O)[C@H](COCc2ccccc2)NC(=O)CC=C[C@H]1C,0.784,-0.173 (inactive),1.28 (inactive),0.946 (inactive),0.371 (inactive),2.23 (inactive),-0.0924 (inactive),0.415,0.378,0.271 (inactive),-0.713,-0.989,0.421 (inactive),,
CCC(=O)[C@]12O[C@@]3([C@@H]4C(=O)OCC[C@@H]41)N(Cc1ccccc1)C(C)=C(C(=O)OC)[C@@H](c1ccccc1)N3C2=O,0.859,-2.74 (inactive),0.83 (inactive),0.0379 (inactive),-0.704 (inactive),-0.101 (inactive),-0.0892 (inactive),0.95,0.0289,0.195 (inactive),-0.573,1.24,-4.26 (inactive),,
C[C@@H]1CC[C@H]2C(=O)N3[C@@H](CC[C@@H](C)[C@@H]3c3cccc(N4CCOCC4)c3)C(=O)N2[C@H]1c1cccc(Br)c1,1.05,-1.89 (inactive),0.328 (inactive),-0.0779 (inactive),-0.123 (inactive),0.401 (inactive),0.238 (inactive),1.37,-0.111,0.806 (inactive),0.541,0.656,-5.55 (inactive),,
CC(C)[Si]1(C(C)C)OCc2cc(C3CC3)nc(-c3ccccc3)c21,0.883,-1.53 (inactive),0.972 (inactive),0.135 (inactive),-1.75 (inactive),1.39 (inactive),0.656 (inactive),0.536,0.0399,0.119 (inactive),0.939,-1.16,-0.631 (inactive),-0.37 (inactive),-0.0248 (inactive)
COc1cc2c(cc1OC)CN(C(=O)[C@@H]1[C@H]3C(=O)O[C@H](c4ccccc4)[C@H](c4ccccc4)N3[C@H](c3ccccc3OCCO)[C@@]13C(=O)Nc1ccccc13)CC2,0.193,1.34 (inactive),0.255 (inactive),-0.495 (inactive),3.1 (inactive),0.392 (inactive),0.952 (inactive),0.105,-0.127,1.79 (inactive),0.829,-2.18,0.829 (inactive),0.306 (inactive),0.876 (inactive)
CN(C)C(=O)[C@@]1(Cc2ccccc2N=[N+]=[N-])N=C(c2ccc(OCCCO)cc2)O[C@H]1c1ccccc1CN=[N+]=[N-],1.12,-1.4 (inactive),-0.437 (inactive),-0.812 (inactive),-0.726 (inactive),2.45 (inactive),0.842 (inactive),-1.67,0.229,0.0857 (inactive),0.896,-2.25,-1.82 (inactive),-0.554 (inactive),-0.339 (inactive)
